Test results reported in PubChem BioAssay AID492947 (National Center for Advancing Translational Sciences (NCATS), 2010).
The whole screen tested about 330,000 compounds, of which about 80 (0.02%) were called active. Calls come from the whole dose curve; as a rule, active = well fitted activation curve with a large enough effect; inconclusive = small, poorly fitted or top-dose-only effect; inactive = flat fitted curve, though single readings scatter. Only a selection was taken, and actives are over-represented in it overall.

Each compound was assayed against Beta-2 adrenergic receptor (Homo sapiens) (UniProt P07550) (assay: qHTS assay of beta-arrestin-biased ligands of beta2-adrenergic receptor). Conditions: beta-arrestin recruitment to beta2AR, cell-based reporter; series mostly up to 46.1 µM; activation: at the top concentration.
Beta-2 adrenergic receptor (Homo sapiens), sequence (P07550 whole entry, looked up): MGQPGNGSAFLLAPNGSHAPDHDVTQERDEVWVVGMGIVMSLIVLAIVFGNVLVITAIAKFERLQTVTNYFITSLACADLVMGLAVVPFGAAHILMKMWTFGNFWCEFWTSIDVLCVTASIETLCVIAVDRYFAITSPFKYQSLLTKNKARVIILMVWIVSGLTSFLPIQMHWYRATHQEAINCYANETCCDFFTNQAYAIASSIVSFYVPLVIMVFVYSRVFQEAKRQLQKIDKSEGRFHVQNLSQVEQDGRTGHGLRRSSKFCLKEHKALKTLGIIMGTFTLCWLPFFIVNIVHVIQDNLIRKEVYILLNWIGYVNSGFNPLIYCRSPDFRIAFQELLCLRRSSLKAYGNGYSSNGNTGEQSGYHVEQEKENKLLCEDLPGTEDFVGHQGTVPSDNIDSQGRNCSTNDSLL
Excerpt: NIH Molecular Libraries Probe Production Network [MLPCN]
NIH Chemical Genomics Center [NCGC]
PI: Bryan Roth and Bob Lefkowitz
The concept of biased agonism is an emerging concept of molecular pharmacology which proposes that seven transmembrane receptors (7TMRs) or G protein-coupled receptors (GPCRs), exist in multiple signaling conformations and complexes and that ligands (either agonists or antagonists) can induce signaling biased responses for distinct signal transduction cascades.
Furthermore, accumulating evidence over the last decade has drawn attention to a novel function of beta-arrestins as signal transducers that scaffold various signaling molecules upon activation of 7TMRs. […] This beta-arrestin-biased signaling presumably leads to distinct physiological outcomes from those by G protein activation.
Additionally, the active receptor conformations which […] on this beta-arrestin signaling are likely different from those activating G protein signaling
The goal of this screening project will be to discover and optimize novel beta-arrestin-biased ligands for beta2-AR signaling. A luminescent cell-based assay for beta2-AR-mediated agonism, known as the Tango assay, has been validated in which ligand binding of a recombinant beta2-AR and subsequent recruitment of a recombinant beta-arrestin lead to the release of the transcriptional activator tTA, which upregulates transcription of a tTA-responsive luciferase gene. […] Compounds were screened as a concentration-titration series that ranged from 46 microM to 0.6 nM.
NCGC Assay Protocol Summary:
Tango cells were dispensed into white, solid, tissue-culture-treated 1536-well plates at 1500 cells/well in DMEM, containing 1% fetal bovine serum (FBS). Then, 23 nL of compounds or DMSO were delivered to each well using a pin tool. Plates were incubated at 37 degrees C, 5% CO2 for 18 hr. Then 2.5 uL luminescent substrate mix (in-house prepared: 150 mM Tris-Cl, pH 7.6, 3 mM MgCl2, 1% Triton X-100, 5 mM DTT, 0.5 mM CoA, 0.15 mM ATP, 0.44 mM D-luciferin, final concentrations) was added to each well. Plates were then incubated for 15 minutes at room temperature, and subsequently measured on a ViewLux plate reader for luminescent signal using a clear filter with a 10 second exposure and 2x binning. The %Activity was determined from the corrected luminescence values.
Concentration-response curves were fitted to the signals arising from the resulting luminescence. The concentration-effect curves were then classified based on curve quality (r2), response magnitude and degree of measured activity, and compounds were subsequently categorized based on their curve class.
Keywords: biased agonism, beta2-AR, beta-arrestin, GPCR, 7TMR, Tango, luminescence, MLSMR, MLPCN, NIH Roadmap, qHTS, NCGC
Note: nearly all actives have a fitted effect of over 65% in size.
Potency is the fitted concentration of half-maximal effect.
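Throughout, for activation: 0% = DMSO controls and full agonism = EC100 isoproterenol or metaproterenol.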

activation, inactive:
COc1cc(C)c(C(C)C)cc1S(=O)(=O)n1ccnc1 0.444%, CC(=O)Nc1ccc(S(=O)(=O)Nc2ccc(-c3ccc4nnc(C)n4n3)cc2)cc1 -0.447%, Cn1c(SCC(=O)N2CCCC2)nnc1-c1cccs1 0.281%, Cc1cccc(N(C(=O)Cn2nnc(-c3ccc(C)o3)n2)C(C(=O)NC2CCCC2)c2ccncc2)c1 (stereo not given) -1.02%, Cc1nn(-c2ccccc2)c(NC(=O)c2cccs2)c(-c2ccc(Cl)cc2)c1=O -0.018%, O=C(Cn1cncn1)N/N=C/c1c2ccccc2cc2ccccc12 0.226%, Cn1c(SCC(=O)Nc2ccc(Cl)cc2)nc(O)cc1=O -0.732%, Cc1ccc(S(=O)(=O)NCCC(=O)NNC(=O)C2COc3ccccc3O2)cc1 (stereo not given) -0.347%, Nc1ccc(Nc2cc(O)c3ncccc3c2)cc1 -0.411%, COc1ccccc1N1CC(C(=O)Nc2nnc(SCC(=O)NC(C)C)s2)CC1=O (stereo not given) -0.293%, c1ccc(-c2cnc(CN3CCN(c4ccccc4)CC3)o2)cc1 -1.12%, CCOc1ccc(N(CC(=O)NCCc2ccc(F)cc2)S(=O)(=O)c2ccccc2)cc1 -0.258%, CCCOc1ccc(C2=CSC3=NCCN23)cc1Cl 0.319%, CCc1ccc2oc(=O)cc(CN3CCCCC3C)c2c1 (stereo not given) 0.329%, CCN(C(=O)COC(=O)c1c(NC(C)=O)sc(C)c1C)C1CCS(=O)(=O)C1 (stereo not given) -0.227%, CCOC(=O)N1CCN(S(=O)(=O)N2CCCC(C(=O)NCCCN3CCC(C)CC3)C2)CC1 (stereo not given) 0.177%, Cc1ccccc1C1=NC(C(F)(F)F)(C(F)(F)F)c2c(n(-c3ccc(F)cc3)c(=O)[nH]c2=O)N1 2.31%, CSc1nnc(C2CCCN(CC(=O)Nc3ccccc3N3CCOCC3)C2)n1C(C)C (stereo not given) 0.413%, Cc1nnc(SCC(=O)Nc2ccc(S(=O)(=O)Nc3ccc(Cl)nn3)cc2)s1 -0.792%, O=S(=O)(Cc1ccccc1)c1nc2ccccc2n1Cc1ccccn1 -0.237%, COc1ccc(CC(=O)NCc2nnc(SCC(=O)Nc3ncc(C)s3)n2C)cc1 -0.188%, Cc1ccsc1C(=O)OCC(=O)NCCc1ccccc1 -0.289%, COC(=O)c1sc(NC(=O)COC(=O)C2CCC2)c(C(=O)OC)c1C -0.283%, COc1nc(N=C(N)N)nc2c(C)cccc12 -0.842%, CC(C)CCNC(=O)CN(C(=O)Cn1nnc(-c2ccc(F)cc2)n1)C1CCCC1 -0.252%, CCOC(=O)C1=C(c2ccccc2)N=C2SCC(=O)N2C1c1ccc(O)c(OC)c1 (stereo not given) -1.68%, Cc1csc2ncc(C(=O)N(Cc3ccccc3)c3ccccn3)c(=O)n12 -0.435%, CCO[C@H]1OC(C(=O)N2CCCCCCC2)=C[C@@H](c2ccc(C(F)(F)F)cc2)[C@@H]1CCCO -0.332%, CCC1SC(CC)C(=O)N(CC(=O)NC2CCCCC2)C1=O (stereo not given) 0.0877%, CCCOc1ccc(Cc2c(Cl)nc(SC)nc2NC)cc1 0.211%, O=C(NCc1ccccc1)C1CCCN(c2nc3ccsc3c(=O)s2)C1 (stereo not given) 0.0158%, Cn1cc(CCC(=O)NC2CC2)c2ccccc21 -0.249%, CC(=O)n1c(C=Nc2ccccc2)c(O)c2ccccc21 0.129%, COc1ccc(S(=O)(=O)N(C)C[C@H]2Oc3ccc(NS(=O)(=O)c4cccs4)cc3CC(=O)N([C@H](C)CO)C[C@H]2C)cc1 0.0688%, CCc1ccc(-c2nc(SCC(=O)NC3CCCC3)n[nH]2)cc1 0.447%, Cc1ccc(S(=O)(=O)N(C)CC(=O)NCCc2c[nH]c3ccccc23)cc1 -0.865%, O=C(O)c1cccnc1Sc1ncnc2sc3c(c12)CCC3 -0.363%, Cc1cc(OCCOc2cccc3cccnc23)c(C)cc1Cl 0.256%, CCOc1ccc(C(C)=O)cc1COC(=O)c1cnc(Cl)c(Cl)c1 0.0917%, C=CCN(c1ccccc1C(=O)NCC(=O)OCC)S(=O)(=O)c1ccc(C)cc1 -0.554%, CC1CCCCC1NC(=O)c1cc(=O)[nH]c2ccccc12 (stereo not given) 0.184%, COC(=O)c1sc(SC)c(S(=O)(=O)C(C)C)c1N/N=C(\C#N)S(=O)(=O)c1ccccn1 -0.888%, CCCOC1CCCN(C(=O)c2cc(COc3cncc(Cl)c3)on2)C1 (stereo not given) 0.0549%, O=C(O)C1CCCN1S(=O)(=O)c1ccc2c(c1)CCC2 (stereo not given) -0.269%, CCn1cc(C(=O)Nc2cc(C)ccc2C)c(=O)c2ccc(C)nc21 0.25%, CC(C(=O)N1CCOCC1)N1c2cccc3cccc(c23)S1(=O)=O (stereo not given) -0.178%, Cc1cccc(C)c1N1C(=O)CN(Cc2ccccc2)C1=S -0.274%, COc1ccc(-n2nnnc2SCC(=O)NCc2cccs2)cc1 0.169%, CCOC(=O)c1c(NC(=O)Cn2nc(C(F)(F)F)cc2C)sc2c1CCC2 -0.382%

Potency, active:
C=CCNC(=S)N/N=C/c1ccc(C)s1 5.62 µM
